Source: ChEMBL document CHEMBL4513216, “Probing the Open Global Health Chemical Diversity Library for Multistage-Active Starting Points for Next-Generation Antimalarials” (ACS Infect Dis, 2020)
Screen size: about 69,000 compounds; about 8,600 (12%) showed an effect of 50% or more. This is one part of a sample in which strong results are shown more often than they occur.

Tested on: Plasmodium berghei
Test: Screen against P. berghei liver stage (PbLuc), transformed with Luciferase, at 10uM
Format: functional, HepG2
Conditions: tested at 10 uM

| Structure (SMILES) | INHIBITION [%] |
| --- | --- |
| Cc1cccc(CN2CCC3(CC2)CN(c2cccnc2)C(=O)CO3)n1 | 30.3 |
| c1cn(-c2cnc(C3CCCNC3)cn2)cn1 (configuration not stated) | 24.4 |
| COc1cc(N2C[C@H]3CC[C@@H](C2)N(CC2CCC2)C3=O)ncn1 | 2.15 |
| CC(C)NC(=O)COc1ccc(-c2nc(C(C)C)no2)cc1 | 10.7 |
| CN(C)Cc1ccc(C(=O)N2CCCC(n3cccn3)C2)cc1 (configuration not stated) | 61.9 |
| CCN(CC)C(=O)c1nnsc1-c1ccccc1 | 7.25 |
| CC(C(=O)NCc1ccc(N2CCNC(=O)C2)cc1)n1cncn1 (configuration not stated) | 27.1 |
| Cc1ccc(CN2CCc3[nH]nc(C(=O)N4CCNC(=O)C4)c3C2)s1 | 18.7 |
| COc1ccc(OCCc2cc(C3CNCCO3)nn2C)cc1 (configuration not stated) | -5.8 |
| Cc1cccn2c(CC(=O)N3CCC(CCn4cccn4)CC3)cnc12 | 71.3 |
| CC(Cn1cc(Br)cn1)C(=O)Nc1ccncc1 (configuration not stated) | -24.7 |
| CCN(Cc1c(F)cccc1Cl)c1cc(C2CCNCC2)nc(C)n1 | 39.6 |
| COc1ccc(C(O)CNC(=O)NCCc2csc(C)n2)cc1 (configuration not stated) | 44.1 |
| O=C(NCc1ccccc1Cn1cncn1)N1CCCC1 | -33.3 |
| O=C(c1cc2c(s1)CCN2C(=O)C1CC1)N1CCCC1 | 23.3 |
| O=C([C@H]1C[C@H]2CN(c3ncc(F)cn3)C[C@@H]1O2)N1CCCC1 | 41.2 |
| COc1ccc(OC)c(-c2nc(CN(C)Cc3nonc3C)c(C)o2)c1 | -28 |
| CCCN1CCC2(C1)c1ccccc1S(=O)(=O)N2Cc1ccc(F)cc1 (configuration not stated) | 23.3 |
| Cc1cnn(CC2CN(CC(=O)NCc3ccc(C)s3)CCO2)c1 (configuration not stated) | 19.4 |
| Cc1ccc(CN2CCc3[nH]nc(C(=O)N(C)C)c3C2)s1 | 8.74 |
| Cc1cc(C(=O)N2CCn3cc(CN4CCCC4)nc3C2)no1 | 13.6 |
| Cn1cncc1CN1C[C@@H]2OCCN(c3ncccn3)[C@@H]2C1 | 63.7 |
| O=C(NC[C@H]1C[C@@H]2CCN1C[C@@H]2CN1CCOCC1)Nc1ccsc1 | 41.1 |
| CCc1nnc2n1CCN(C(=O)c1cc(C)n(-c3ccccc3)c1C)C2 | 5.9 |
| O=C(CCNc1ncccn1)N1CCN(c2nccs2)CC1 | 45.7 |
| NC(=O)C1(c2cnccn2)CCCN1Cc1ccc(Cl)cc1 (configuration not stated) | -7.79 |

| Structure (SMILES) | INHIBITION [%] |
| --- | --- |
| Cc1nn(C)c2ncc(CNCCc3ccccn3)cc12 | 39.7 |
| CNC(=O)c1ccc(C2CN(CC(=O)N(C)C)CCO2)nc1 (configuration not stated) | -3.94 |
| Cc1nn(C)c(C)c1C(C)NC(=O)Nc1cccnc1N1CCCC1 (configuration not stated) | 11.6 |
| O=c1c(NCCCO)c(N2CCN(c3ccccc3)CC2)c1=O | 44.9 |
| Cc1c(CN2CCc3[nH]cnc3C2C2CC2)[nH]c2ccc(F)cc12 (configuration not stated) | 65.7 |
| Cn1cnc2cc(C(=O)NS(=O)(=O)c3ccccc3Cl)ccc21 | -32.1 |
| Cc1ccc(OCC2CCCN(C(=O)CN3CCOCC3)C2)cc1 (configuration not stated) | 56.5 |
| CCc1ccccc1-c1cc(OC)nc(N)n1 | 35 |
| N#Cc1ccc(NCCNc2ccc(C(F)(F)F)cn2)nc1 | 78.4 |
| CC(C)CC1SCC(=O)Nc2c1cnn2-c1ccc(F)cc1 (configuration not stated) | 28.4 |
| COc1ccc(F)c(CN2CCC(c3cc(O)nc(C)n3)C2)c1 (configuration not stated) | 50.6 |
| CC(C)(C)c1ccc(C2(C(=O)NCCS(C)(=O)=O)CC2)cc1 | 62.3 |
| CCc1nn(C)c(Cl)c1CN1CCN(c2ccc(Cl)nn2)CC1 | 66.6 |
| CS(=O)(=O)N1CCN(Cc2ccc(F)cc2Br)CC1 | 35.4 |
| O=C(c1ccc(F)cc1F)N1C[C@@H]2CC[C@H]1CN(Cc1ccccc1)C2 | 41.5 |
| O=C(Cc1ccccc1F)N1CCC[C@@H]1Cn1c(=O)oc2ccccc21 | -12 |
| Cc1nc(-c2ccccc2)cc2nn(CC(N)=O)c(=O)n12 | 28.6 |
| COc1ccc2c(ccn2CCC(=O)Nc2n[nH]c(C(C)C)n2)c1 | -45.5 |
| Cc1ncsc1-c1ccn(CC(=O)Nc2cnn(C)n2)n1 | 85.7 |
| CCN(c1ccc(C(=O)NCCCN2CCCCC2)cc1)S(=O)(=O)CC | 21.7 |
| NC(=O)C1(c2cnccn2)CCCN1Cc1cccc(Cl)c1 (configuration not stated) | 15.9 |
| O=C(O)c1cccnc1CN(Cc1ccsc1)C1CC1 | 87.5 |
| Cc1noc(C)c1CN1CCn2cc(CNc3ccccn3)nc2C1 | 88.1 |
| O=C1CCSCC(C(=O)NCc2nc(-c3ccccc3)no2)N1 (configuration not stated) | 14.3 |
| CCOC(=O)c1sc2ccsc2c1CNS(C)(=O)=O | 7.925 |
| CCOC(=O)CN1CCC2(CC1)CC(=O)c1ccc3ccccc3c1O2 | 31.2 |
